# From PubChem BioAssay AID651692 (Broad Institute, 2012)
# Potency and affinity values are given separately. Activity calls are given as the source filed them.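 The calls were made as follows: active = fitted half-maximal concentration for loss of cell signal no higher than twice the top valid tested concentration; inconclusive = flat curve at 30 to 70% inhibition, or poor fit; inactive = flat within 30%, signal rise, or potency above limit.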
# Experiment: MDA-MB-231 cell growth inhibition, dose response, cytotoxicity control for RAD54 inhibitor project, CellTiter-Glo luminescence, cherry-pick (AID 651692);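 also: more negative values mean stronger loss of viable cell signal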
# Conditions: MDA-MB-231 viability, 24 h; series mostly up to 26 µM
row,Structure (SMILES),outcome
1,O=C(NC1CN2CCC1CC2)c1cc(Cl)c([N+](=O)[O-])c2nc[nH]c12 (stereo not drawn),inactive
2,Nc1ccnn1C1CCNCC1,inactive
3,CN1CCN(c2cc(N3CCNCC3)ccc2[N+](=O)[O-])CC1,inactive
4,Cc1ccc(-c2nc(N(C)C3CCN(C)CC3)c3ccccc3n2)cc1,inactive
5,COc1ccc2c(c1)[nH]c1c(C)nccc12,inactive
6,CCN1CCN(c2ccc(N)c(C)c2)CC1,inactive
7,CN1CCN(c2ccc(N)cc2)CC1,inactive
8,CC(Cc1ccccc1)NCC(=O)Nc1cc(N(C)C)nc2ccccc12 (stereo not drawn),inactive
9,Cc1nccc2c1[nH]c1ccccc12,inactive
10,CN1CCC(N(C)c2nc(-c3ccccc3)nc3ccccc23)CC1,inactive
11,Nc1ccc(CCN2CCCC2)cc1,inactive
12,CCNCCNc1ccc([N+](=O)[O-])c2cccnc12,inactive
13,Nc1ccc(C2(c3ccc(N)cc3)CN3CCC2CC3)cc1,inactive
